D3 antag = blocks the human D3 dopamine receptor; 360,000 tested, 2.5% active; D3R cells, DiscoveRx beta-arrestin luminescence, antagonist mode; stronger effect = lower value; max response, negative = inhibition, %; P35462; in the data active = max response below about -50%; inconclusive = no clear call, values can overlap the other calls; also: % is scaled to controls: 0 for no effect and ±100 for the full control effect
Target sequence (P35462 whole entry, looked up): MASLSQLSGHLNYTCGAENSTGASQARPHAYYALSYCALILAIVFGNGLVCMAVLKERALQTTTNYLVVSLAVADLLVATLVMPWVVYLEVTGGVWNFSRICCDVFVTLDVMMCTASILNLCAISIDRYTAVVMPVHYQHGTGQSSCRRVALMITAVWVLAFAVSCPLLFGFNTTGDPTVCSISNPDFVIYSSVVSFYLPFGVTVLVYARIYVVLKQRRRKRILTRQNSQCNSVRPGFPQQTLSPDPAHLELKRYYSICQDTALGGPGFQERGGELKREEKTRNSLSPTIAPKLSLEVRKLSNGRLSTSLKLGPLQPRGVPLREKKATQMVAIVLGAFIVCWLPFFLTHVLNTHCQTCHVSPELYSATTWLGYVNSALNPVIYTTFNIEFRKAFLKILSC
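Cells plated overnight at 1500 cells/well, then exposed to library compounds with dopamine controls for 90 minutes at 37 degrees C. DiscoveRx reagent added for 30–60 minutes at room temperature; luminescence read, quantitative HTS format.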
D3 ag = activates the human D3 dopamine receptor. P35462. D3R DiscoveRx beta-arrestin cells, luminescence, 90 min. max activation, %. 410,000 tested, 0.58% active. AID 652048; in the data active = max activation above about 30%; also: 0% is about no effect
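Agonist-mode cell screen: cells plated at 1500/well and incubated overnight at 37 °C, then exposed to library compounds for 90 min at 37 °C. Detection reagent was added for 30–60 min at room temperature, and luminescence was read.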
TRPML1 inh = inhibitors of human TRPML1 channel; Q9GZU1; 390,000 tested, 0.02% active; activity change, negative = inhibition, % (no concentration beside the values); AID 624415; TRPML1-inducible cells, Ca2+ dye fluorescence, FDSS; stronger effect = lower value; inhibition of EC80 agonist-evoked calcium signal; in the data active = activity change below about -50%; inconclusive = between about -30% and that limit;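 also: stimulus is agonist 54-4 at its EC80 concentration; % is scaled to controls: 0 for no effect and ±100 for the full control effect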
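Tet-induced TRPML1-DL cells loaded with Ca8 no-wash calcium dye were read kinetically on FDSS. Compound addition was followed by EC80 agonist 54-4 (4 uM final); inhibition was read over 110 s.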
TRPML1 ag = agonists of human TRPML1 channel | TRPML1-expressing cells, Ca2+ dye fluorescence, FDSS | Q9GZU1 | 410,000 tested, 0.12% active | activation, % (no concentration beside the values); in the data active = activation above about 50%; inconclusive = mostly about 30% to 49%; also: 0% is about no effect
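Kinetic FDSS Ca2+ read in Tet-induced TRPML1-DL cells (ABD Ca8 dye plus quencher, 45-90 min RT loading): baseline, then compound, then 110 s agonist window; EC80 agonist 54-4 at 4uM final added afterwards for a 110 s antagonist window.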
Starred values were filed as active, the others as inactive; ? = inconclusive; / = no result shown. In the library only some 2.9% were active in any assay of this set; here they are far more common.

SMILES | D3 antag | D3 ag | TRPML1 inh | TRPML1 ag
CCC(CO)NC(=O)C1C=C2c3cccc4[nH]cc(c34)CC2N(C)C1 (stereo not given) | -56.7* | 15.1 | 1.9 | -0.6
CC(C)(C)NCC(O)c1cc(Cl)c(N)c(C(F)(F)F)c1 (stereo not given) | / | -13.1 | / | /
C[N+]1(C)CCC(OC(=O)C(c2ccccc2)c2ccccc2)CC1 | -59.5* | -86.6 | -7.4 | -0.7
COC(=O)C1=C(c2cccc(OCc3ccccc3)c2)C[C@@H]2CC[C@H]1N2C(=O)NCc1ccc(OC)cc1 | -67.7* | -18.9 | 0.9 | -0.9
CCOC(C(=O)OCCC[N+](C)(CC)CC)(c1ccccc1)c1ccccc1 | -23.9 | -25.0 | 1.2 | 0.6
[Cl-].[Cl-].[Hg+2] | / | -25.0 | / | /
COc1ccc2c3c1O[C@H]1[C@@H](O)C=C[C@H]4[C@@H](C2)NCC[C@@]341 | / | -15.1 | / | /
CC(=O)c1cccc(OCC(O)CN2CC=C(c3ccccc3)CC2)c1 (stereo not given) | 8.6 | 72.9* | -7.3 | -0.2
Oc1c(Br)c(Br)c(Br)c(Br)c1Br | -55.3* | -85.1 | -8.2 | -0.5
COc1cc(/C=C2\C[C@H]3[C@@H]4CC=C5C[C@@H](N6CCCC6)CC[C@]5(C)[C@H]4CC[C@]3(C)[C@H]2O)cc(OC)c1OC | -69.6* | -28.0 | 14.7 | 0.2
C=CCC1([C@H](C)CCC)C(=O)NC(=O)NC1=O | / | -13.0 | / | /
CCCSc1cc(OC)c(CCN)cc1OC | / | -27.0 | / | /
CC[C@@H](CO)NC(=O)[C@@H]1C=C2c3cccc4c3c(cn4C)C[C@H]2N(C)C1 | -93.0* | -88.1 | 12.3 | 0.0
COc1ccc(F)cc1C(=O)C1CCCN(Cc2cnc(C)s2)C1 (stereo not given) | ? | -13.2 | -16.9 | 0.6
CCc1cc(OC)c(C[C@@H](C)N)cc1OC | / | -10.2 | / | /
COc1ccc2c(c1OC)CN1CCc3cc4c(cc3C1C2)OCO4 (stereo not given) | -105.6* | -1.6 | 4.6 | 0.1
O=C(O)c1ccc2[nH]cc(CCCCN3CC=C(c4ccccc4)CC3)c2c1 | / | 72.6* | / | /
CN[C@@H](C)Cc1ccccc1 | / | 1.0 | / | /
Cc1cccc(C)c1-n1nnnc1C(c1cccc2ccccc12)N1CCC2(CC1)C(=O)NCN2c1ccccc1 (stereo not given) | ? | -9.7 | / | -0.1
COC(=O)C1=C(c2cccc(OCc3ccccc3)c2)C[C@@H]2CC[C@H]1N2C(=O)NCc1ccc(Cl)cc1 | -51.8* | 1.6 | 15.2 | 2.6
COc1ccc(F)cc1C(=O)C1CCCN(Cc2ccc(O)cc2)C1 (stereo not given) | -65.4* | -14.8 | 14.2 | 0.7
CN1CCN(c2nccc3c2ncn3C)CC1 | -64.0* | 0.1 | -7.7 | 1.9
O=C1c2ccccc2C(=O)C1C(=O)C(c1ccccc1)c1ccccc1 | / | -5.1 | / | /
COc1cc2c(cc1OC)C(C1c3cc4c(cc3CCN1C)OCO4)OC2=O (stereo not given) | -11.1 | -5.8 | -9.4 | 0.3
COc1ccc(OC)c(CC(C)N)c1 (stereo not given) | / | -19.5 | / | /
SMILES | D3 antag | D3 ag | TRPML1 inh | TRPML1 ag
Oc1c(Br)cc(Br)cc1Br | 19.5 | 1.5 | 4.9 | -0.6
O=C(COc1ccc(Br)cc1)Nc1ccc(Cl)cc1C(=O)c1ccccc1 | / | 4.3 | 4.3 | -0.5
CN1C[C@H](C(=O)N[C@]2(C)O[C@@]3(O)[C@@H]4CCCN4C(=O)[C@H](Cc4ccccc4)N3C2=O)C=C2c3cccc4[nH]cc(c34)C[C@H]21 | / | -10.9 | / | /
CCOC(=O)[C@]12Cc3ccc(C)cc3[C@H]1N(C1CCCCC1)C(=O)c1ccccc12 | -72.7* | -8.9 | / | 1.3
Oc1ccc2ccccc2c1CN1CC=C(c2ccccc2)CC1 | ? | -12.0 | -13.6 | 0.0
C=C1[C@@H](C)[C@H]2[C@H](Cc3ccccc3)NC(=O)[C@]23OC(=O)/C=C/[C@H](O)CCC[C@@H](C)C/C=C/[C@H]3[C@@H]1O | 182.3 | 78.3* | -9.8 | -0.3
Cc1cccc(OCC(O)CN2CC2)c1 (stereo not given) | 41.6 | 1.9 | 11.5 | 0.0
CCOC(=O)[C@]12Cc3cc(C)ccc3[C@H]1N(C1CCCCC1)C(=O)c1ccccc12 | ? | -4.8 | / | 3.6
COc1cc2c(cc1OC)C(C)NCC2 (stereo not given) | 0.0 | -5.4 | 11.7 | -0.3
CCCCCCCCn1sccc1=O | -81.0* | -75.1 | -0.8 | 2.9
COC(=O)C1=C(c2cccc(OCc3ccccc3)c2)C[C@@H]2CC[C@H]1N2C(=O)NCc1ccc([N+](=O)[O-])cc1 | 0.0 | -6.6 | 2.3 | 0.1
CCOC(=O)[C@]12Cc3cc(Cl)ccc3[C@H]1N(C1CCCCC1)C(=O)c1cc(OC)ccc12 | -123.4* | -13.4 | / | -0.5
CN1C[C@H](CNC(=O)OCc2ccccc2)C[C@@H]2c3cccc4c3c(cn4C)C[C@H]21 | -117.1* | -48.9 | 6.3 | 0.5
COc1cc2c(cc1OC)C1[C@H]3C(=CC[C@H]1OC2O)CCN3C (stereo not given in full) | -54.0* | -37.8 | -6.2 | -0.9
CNc1cc(Cl)c2nonc2c1[N+](=O)[O-] | -108.6* | -18.9 | -17.7 | 2.2
CC(C)C[C@H]1C(=O)N2CCC[C@H]2[C@]2(O)O[C@](NC(=O)[C@@H]3C=C4c5cccc6[nH]cc(c56)C[C@H]4N(C)C3)(C(C)C)C(=O)N12 | -75.8* | -8.7 | 0.9 | 2.3
CC(=O)Oc1ccc2c3c1O[C@H]1[C@@H](OC(C)=O)C=C[C@H]4[C@@H](C2)N(C)CC[C@@]341 | / | 3.3 | / | /
ClCCN(CCCl)/C(=C\c1ccccc1)c1ccnc2ccccc12 | / | / | / | 22.7
COC(=O)C1=C(c2cccc(OCc3ccccc3)c2)C[C@@H]2CC[C@H]1N2C(=O)NCc1ccccc1OC | -51.6* | -19.8 | -20.7 | 3.5
CN1CCN(c2ncnc3ccc(Br)cc23)CC1 | -29.2 | -1.3 | -4.4 | 0.1
CC(C)(C)c1ccc(O)cc1 | / | -18.5 | / | /
C[C@]12C/C(=C/O)C(=O)C[C@@H]1CC[C@@H]1[C@@H]2CC[C@@]2(C)[C@H]1CC[C@]2(C)O | / | 8.5 | / | /
COc1ccc2c(c1OC)CN1CCc3cc4c(cc3[C@H]1C2)OCO4 | -113.0* | -65.0 | -5.0 | 0.1
C=C(C)[C@H]1Cc2c(ccc3c2O[C@@H]2COc4cc(OC)c(OC)cc4[C@@H]2C3=O)O1 | / | 3.9 | / | /
CCN1/C(=C/C=C/C2=[N+](CC)c3ccccc3C2(C)C)C(C)(C)c2ccccc21 | -71.6* | -4.7 | -14.6 | 75.6*
SMILES | D3 antag | D3 ag | TRPML1 inh | TRPML1 ag
O=C(Cc1ccccc1)N1CCN(CC2CC3C=CC2C3)CC1 (stereo not given) | -23.3 | -15.2 | 3.6 | 3.1
O=C(CCN1CC=C(c2ccccc2)CC1)NCc1ccccc1 | -69.2* | 10.3 | -3.5 | -0.5
CCOC(=O)C1(c2ccccc2)CCN(CCC(=O)Nc2ccc(OC)cc2)CC1 | -11.3 | 3.0 | -3.0 | 0.0
C[N+]1(C)C2CC[C@H]1CC(OC(=O)C(CO)c1ccccc1)C2 (stereo not given in full) | -67.0* | -6.4 | -2.7 | -0.5
CCON=O | / | 7.1 | / | /
CN1C(=O)/C(=C\c2ccc(N3CCCCC3)o2)C(=O)NC1=S | ? | -5.1 | 1.3 | 10.1

High-throughput results as filed in PubChem BioAssay.
